# Rango complex inh: prevents formation of the Rango-importin beta complex. AID 540263. Potency, µM (top dose mostly 92.2 µM), without a hit: top-dose inhibition of complex formation. 0.031% of 340,000 active. Rango CFP/YFP FRET sensor + importin beta, 45 min. Q14974; calls by dose curve;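 note: 0% = DMSO wells and 100% = buffer wells lacking importin beta; nearly all actives have a fitted effect of over 15% in size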
#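 FRET biosensor (snurportin 1 IBB flanked by EYFP and cerulean), 50 nM, with compound 5 min, then 0.125 microM importin beta in PBS, 1 mM DTT, 0.02% Tween-20, 0.1% BSA. CFP/YFP ratio read after 45 min at room temperature; pre-read flags interference.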
# Nrf2 ARE act: Nrf2 pathway activation. AREc32 ARE-luciferase reporter (MCF7-derived line), luminescence, 24 h. Potency, µM (titrated, usually from 46.1 µM), without a hit: top-dose activation, hits mostly activators. 0.31% of 410,000 active. AID 624171; note: % of control where 0% means no effect; nearly all actives have a fitted effect of over 65% in size
#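 AREc32_Fluc, 1000 cells/well, OPTI-MEM + 5% FBS, o/n 37 deg C 5% CO2; 23 nL cpd by pin tool, 24 hr; Steady-Glo 30 min RT, luminescence.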
# Nrf2 block: inhibitors of Nrf2 signaling; Potency, µM (series often up to 46 µM), inactives show top-dose activity change, negative = inhibition, usual class: inhibitors; AID 504444; A549 ARE-Fluc reporter, luciferase luminescence, 18-24 h; 2.1% of 360,000 active; note: % is set by controls: 0 for no effect and ±100 for the full control effect; nearly all actives have a fitted effect of over 60% in size
#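 Cells were seeded and rested 2 h, then exposed to compounds for 18-24 h. CellTiter-Fluor was read first as a viability measure. BugLite was added 15 min before the final luminescent read of ARE-luciferase activity in A549 cells.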
# Rango dissoc inh: prevents RanGTP from dissociating the Rango-importin beta complex | O95149+P62826 | Biochemical FRET Rango-importin beta, RanGTP-induced dissociation | Potency, µM (top dose mostly 46.1 µM), for inactives: at the top dose activity change, negative = inhibition | 0.071% of 340,000 active; calls by dose curve; note: % of control where 0% means no effect; nearly all actives have a fitted effect of over 45% in size
#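 Compounds preincubate 5 min with complex of recombinant Rango and importin beta in PBS with 1 mM DTT. Ran (0.6 uM) loaded with 2 mM GTP plus 0.2 uM RCC1 starts dissociation; FRET is recorded 45 min later.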
# A549 tox-1: kills or reduces viability of A549 cells in Nrf2 counter-screen | A549 ARE-Fluc cells, CellTiter-Fluor viability, 18-24 h | Potency, µM (series often up to 46 µM), inactives show top-dose activity change, negative = cytotoxicity, usual class: inhibitors | 0.16% of 390,000 active | AID 504648; note: % is set by controls: 0 for no effect and ±100 for the full control effect
#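 A549 ARE-Fluc cells in 5% FBS OPTI-MEM, 5000 cells/well, rested 2 h then exposed to compounds in concentration-response for 18-24 h at 37 °C. Viability by CellTiter-Fluor fluorescence (Ex 405/Em 525) after 30 min; luciferase luminescence (BugLite, 15 min, RT) read afterwards.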
# FLuc enzyme inh: counter-screen for Nrf2 inhibitors: firefly luciferase enzyme inhibition; 4% of 1,400 active; shares compounds with Nrf2 block; Potency, µM (series often up to 57.5 µM), without a hit: at the top dose activity change, negative = inhibition, most hits filed as inhibitors; purified firefly luciferase, luminescence inhibition; note: % is set by controls: 0 for no effect and ±100 for the full control effect; nearly all actives have a fitted effect of over 65% in size
# Target sequence (P08659 whole entry, looked up): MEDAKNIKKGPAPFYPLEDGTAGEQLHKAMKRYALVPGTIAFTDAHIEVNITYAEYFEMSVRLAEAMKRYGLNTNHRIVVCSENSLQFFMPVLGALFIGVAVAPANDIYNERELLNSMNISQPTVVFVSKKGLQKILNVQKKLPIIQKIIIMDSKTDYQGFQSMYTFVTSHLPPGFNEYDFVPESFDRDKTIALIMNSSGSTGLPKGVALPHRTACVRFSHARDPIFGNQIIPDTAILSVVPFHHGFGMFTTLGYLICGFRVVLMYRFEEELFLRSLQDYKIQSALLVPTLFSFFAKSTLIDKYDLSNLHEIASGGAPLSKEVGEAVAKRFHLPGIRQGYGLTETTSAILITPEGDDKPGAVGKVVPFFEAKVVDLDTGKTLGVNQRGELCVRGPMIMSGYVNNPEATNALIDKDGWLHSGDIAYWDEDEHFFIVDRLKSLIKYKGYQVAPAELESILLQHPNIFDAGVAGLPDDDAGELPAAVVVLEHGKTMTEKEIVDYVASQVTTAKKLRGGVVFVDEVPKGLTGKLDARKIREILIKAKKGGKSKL
# A549 tox-2: A549 cytotoxicity, Nrf2 inhibitor counterscreen; 2% of 1,400 active; shares compounds with Nrf2 block; AID 720523; A549 ARE-Fluc cells, cytotoxicity counterscreen; Potency, µM (highest dose often 46.1 µM), without a hit: top-dose activity change, negative = cytotoxicity, hits mostly inhibitors;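 note: cells exposed to compounds for 18 to 24 hours; % is set by controls: 0 for no effect and ±100 for the full control effect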
# Nrf2 ARE inh: reduces Nrf2 ARE reporter signal in A549 cells. 74% of 1,400 active. A549 ARE-firefly luciferase reporter, luminescence. shares compounds with Nrf2 block. Potency, µM (highest dose often 46.1 µM), without a hit: at the top dose activity change, negative = inhibition, usual class: inhibitors; note: % is set by controls: 0 for no effect and ±100 for the full control effect; nearly all actives have a fitted effect of over 65% in size
# Numbers without * were called inactive; u = inconclusive; x = no result given; [ ] = another dose, or the depositor's remark. The list is not random: actives were taken first. Their share in the collection is about 2.3%. Unless noted, calls come from the whole dose curve; as a rule, active = well fitted curve in the direction sought with a large enough effect; inconclusive = small, poorly fitted or top-dose-only effect, or another doubt; inactive = no such curve, though single readings can be large; an effect the other way counts as inactive or inconclusive. Potency is the fitted concentration of half-maximal effect.
SMILES,Rango complex inh,Nrf2 ARE act,Nrf2 block,Rango dissoc inh,A549 tox-1,FLuc enzyme inh,A549 tox-2,Nrf2 ARE inh
Cc1cccc(C(=O)Nc2ccc3oc(-c4ccncc4)nc3c2)c1,x,-1%,9.2µM*,x,-2%,-18%,-5%,1.5µM*
CC12CCC(=O)C=C1CCC1C2C(O)CC2(C)C1CCC2(O)C(=O)CO (centres undefined),-2%,0%,0.12µM*,-2%,-9%,-1%,-5%,0.092µM*
CC[n+]1ccccc1/C=C1\Sc2ccc(C)cc2N1C,u,2%,6.5µM*,-25%,u,1%,-28%,2.9µM*
CCCc1ccc(-c2cc(C(=O)NN3CCOCC3)c3ccccc3n2)cc1,6%,3%,u,0%,-5%,x,x,x
Nc1nc(Cl)nc2c1ncn2[C@H]1C[C@H](O)[C@@H](CO)O1,-1%,0%,0.013µM*,-12%,2%,-11%,1%,5.8µM*
C[C@]12C=CC(=O)C=C1CC[C@H]1[C@@H]3C[C@@H](O)[C@](O)(C(=O)CO)[C@@]3(C)C[C@H](O)[C@@]12F,1%,-1%,0.41µM*,-5%,-15%,-1%,-5%,0.092µM*
Cc1nc2ccc(NS(=O)(=O)c3ccc4c(c3)OCCO4)cc2s1,0%,3%,2.9µM*,-6%,-25%,-2%,-1%,6.5µM*
CCc1nc2ccc(C(=O)Nc3cccc(OCC(=O)N(C)C)c3)cn2c1N(C)Cc1cc2ccccc2s1,x,1%[9.22 µM],x,x,x,x,x,x
COc1ccc(OCc2cc(C3Nc4ccccc4C(=O)N3Cc3ccccc3)ccc2OC)cc1 (centres undefined),x,x,-25%,x,-5%,x,x,x
COc1ccc(NC(=O)c2cc(S(=O)(=O)N3CCCC3)cn2C)cc1Cl,0%,0%,3.7µM*,16%,-7%,-16%,1%,16%
CC1=C(C(=O)OC2CCCC2)C(c2c(Cl)cccc2Cl)CC(=O)N1 (centres undefined),x,-1%,u,x,-2%,x,x,x
CCOc1ccc(CCNc2ncnc3onc(C)c23)cc1OCC,x,5%,7.3µM*,x,1%,3%,-3%,u
COc1cccc(/C=C/C(=C2/C(=O)N(c3ccccc3)N=C2C)c2ccc(C)cc2)c1OC,-2%,0%,4%,4%,0%,x,x,x
Fc1ccc(-c2noc3ncnc(NC4CCCCC4)c23)cc1,x,0%,-25%,x,3%,x,x,x
Cc1ccc(NC(=O)C2CCCN(S(=O)(=O)c3c(C)nn(C)c3C)C2)c(C)c1 (centres undefined),x,-1%,8%,x,-3%,x,x,x
CCN(CC)S(=O)(=O)c1cc(NC(=O)Cc2ccc(S(=O)(=O)N3CCOCC3)s2)ccc1Cl,-7%,0%,1.3µM*,-6%,u,-12%,-24%,6.5µM*
COc1ccc(C2C(C#N)=C(C)NC3=C2C(=O)CC(C)(C)C3)cc1 (centres undefined),u,0%,13%,-19%,-12%,x,x,x
Cc1oc(-c2ccc(C(=O)Nc3cccc(C(F)(F)F)c3)cc2)nc1CSc1ccccc1,x,-1%,5.8µM*,x,u,-1%,-26%,1.8µM*
CC(=O)Nc1ccc(NC(=O)CSc2ccc(-c3cccnc3)nn2)cc1,-1%,0%,-25%,-1%,1%,x,x,x
CCN(C(=O)CSc1nc2ccccc2n1CC(=O)NCc1ccc(OC)cc1)c1ccccc1,x,3%,x,x,10%,x,x,x
COc1ccccc1N=c1oc2cc(O)ccc2cc1C(=O)NCC1CCCO1 (centres undefined),u,2%,u,u,x,-16%,0%,13µM*
C[C@]12CCC(=O)C=C1CC[C@@H]1[C@@H]2[C@@H](O)C[C@@]2(C)[C@H]1CC[C@]2(O)C(=O)CO,4%,1%,0.029µM*,3%,1%,3%,u,0.29µM*
COc1ccc(NC(=O)CC2C(=O)N(Cc3ccccc3)C(=S)N2CCN2CCOCC2)cc1 (centres undefined),3%,4%,-20%,11%,-11%,x,x,x
C/C(=N\NC(=O)c1cc(-c2cccc([N+](=O)[O-])c2)n[nH]1)c1ccccc1O,u,-1%,9.2µM*,-6%,u,-14%,-3%,u

# Screening data from PubChem.
